Assay outcomes as filed in PubChem.
Shown are actives, neighbours in structure and some others; about 5.9% of the full set was active somewhere.
KB-V1 cytotox – KB-V1 MDR subline cytotoxicity; KB-V1 MDR cells viability, CellTiter-Glo, 72 h; Potency, µM (doses to about 46.1 µM), most hits filed as cytotoxic; 3.4% of 400,000 active; AID 1347076; also: nearly all actives have a fitted effect of over 60% in size
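Compound-treated KB-V1 multidrug-resistant cells, 72 h, 37 degrees C; viability by CellTiter-Glo. Fitted qHTS curves give the values.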
ATXN2 expr inh – inhibitors of ATXN2 expression | 0.72% of 360,000 active | Potency, µM (highest dose often 57 µM), usual class: inhibitors | HEK-293 ATXN2-luciferase reporter, luminescence, 24 h; also: nearly all actives have a fitted effect of over 55% in size
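qHTS (up to 57 uM final) was run with 24 h compound exposure of reporter cells at 37 °C. Each well was multiplexed: SteadyGlo luminescence measured ATXN2-luciferase expression after a fluorogenic Gly-Phe-AFC viability readout (25 uM final).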
S2 tox – cell viability loss in ATXN counter-screen; S2 cells (HEK-293 line with an ATXN2-luciferase reporter) viability, CellTiter-Fluor protease fluorescence, 24 h; Potency, µM (titrated, usually from 56.7 µM), hits mostly cytotoxic; 0.49% of 400,000 active; AID 651635; also: nearly all actives have a fitted effect of over 40% in size
TGFb inhibitor – TGF-b pathway inhibition | HepG2 CAGA-GFP TGF-b/SMAD3 reporter, GFP fluorescence, 18 h; TGF-beta stimulated, 500 pg/mL final | Potency, µM (highest dose often 46.1 µM), most hits filed as inhibitors | 1.2% of 410,000 active | AID 588855; also: nearly all actives have a fitted effect of over 65% in size
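Inhibition was scored as loss of TGF-beta-induced (500 pg/mL final, 18 hours, 37 degrees C) GFP in HEPG2 cells carrying a CAGA-GFP reporter, in DMEM with 1% FBS. Well GFP was summed per cell; Activity was normalised to unstimulated and stimulated DMSO wells, then concentration-response fitting.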
KB-3-1 tox – KB-3-1 parental cell cytotoxicity; 1.4% of 400,000 active; KB-3-1 viability, CellTiter-Glo ATP luminescence, 72 h; Potency, µM (top dose mostly 46.1 µM), usual class: cytotoxic; also: nearly all actives have a fitted effect of over 60% in size
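Luminescent ATP read-out (CellTiter-Glo) measures survival of drug-naive KB-3-1 cells after 72 h compound exposure at 37 °C. Titration series was screened from lowest to highest concentration, with DMSO vehicle plates as background controls.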
HepG2 tox – HepG2 cytotoxicity, counter-screen for TGF-b inhibitors; 0.76% of 410,000 active; Potency, µM (series often up to 46.1 µM), most hits filed as cytotoxic; AID 588856; HepG2 CAGA-GFP viability, ATP luminescence, 18 h
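CellTiter-Glo luminescence gave cytotoxicity after 18 hours at 37 degrees C. The cells were HepG2 CAGA-GFP in 1% FBS DMEM, stimulated with 500 pg/mL TGF-beta after compound addition. %Activity was normalised to no-cell wells (complete cell-killing) and DMSO (no toxicity), and curves were fitted and classified.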
A number is an active result; . = inactive; ? = inconclusive; / = no result shown. Calls follow the shape of the dose curve; as a rule, active = well fitted curve in the direction sought with a large enough effect; inconclusive = small, poorly fitted or top-dose-only effect, or another doubt; inactive = no such curve, though single readings can be large; an effect the other way counts as inactive or inconclusive.

SMILES	KB-V1 cytotox	ATXN2 expr inh	S2 tox	TGFb inhibitor	KB-3-1 tox	HepG2 tox
O=C(c1ccco1)c1nnn(Cc2ccccc2)c1-c1ccccc1	23µM	.	.	.	.	.
COc1ccc(-c2sc3ccccc3c2-c2ccc(OCCN3CCCCC3)cc2)cc1	?	.	.	.	?	.
O=c1oc2ccccc2c(O)c1Cc1cc(Cl)c2cccnc2c1O	?	?	.	.	16.4µM	.
N#Cc1cc2sc3nnc(-c4ccncc4)n3c2cc1C#N	2.1µM	.	.	.	6.5µM	.
O=C(Nc1ccc(F)cc1)c1ccc(S(=O)(=O)NCC2CCCO2)cc1 (stereo not given)	13µM	.	.	.	?	.
CCC1CN(CCNC(=O)c2cccc3nccnc23)Cc2cc(OC)ccc2O1 (stereo not given)	/	/	.	/	/	/
C=CCn1cnc2c(c1=O)c1nc3ccccc3nc1n2/N=C/c1cc(OC)c(OC)c(OC)c1	?	?	.	.	.	.
O=C(Nc1ccc(F)c(Cl)c1)c1cc(C2CCCN(S(=O)(=O)c3cccs3)C2)on1 (stereo not given)	.	.	?	.	.	.
CC1(C)C[C@H](O)[C@]2(CO)[C@H](O)C[C@]3(C)C(=CCC4[C@@]5(C)CC[C@H](O)C(C)(C)C5CC[C@]43C)[C@@H]2C1 (stereo not given in full)	?	?	?	?	?	11.2µM
O=S1(=O)CCOCCCN1Cc1ccc(F)cc1	.	/	/	.	.	.
CCOc1ccc(N2CC(C(=O)Nc3cc(S(=O)(=O)N4CCCCC4)ccc3C)CC2=O)cc1 (stereo not given)	18µM	.	.	?	.	.
O=c1c2cnn(-c3ccccc3)c2ncn1Cc1ccccc1	21µM	.	.	.	.	.
Cc1cccc(NCc2ccc(O)c3ncccc23)c1	.	.	.	?	23µM	.
c1ccc(-c2cc(NCCN3CCCCC3)c3ccccc3n2)cc1	?	28µM	/	?	?	.
O=C(Nc1ccc(Cl)cc1)N1CCCN(Cc2ccc(F)cc2)C1	?	?	?	?	?	11.2µM
COc1ccc(-c2cc3c(=O)n(CC(=O)NCCCN4CCN(Cc5ccccc5)CC4)ncn3n2)cc1	.	/	.	.	.	.
COc1ccc(-c2nnc3sc(-c4ccco4)nn23)cc1OC	2.1µM	.	.	?	?	.
Cc1ccc(SCCC(=O)Nc2ccccc2Br)cc1	.	/	.	.	.	.
Cc1cccc(N(Cc2ccccc2)C(=O)c2ccc(F)c(S(=O)(=O)N3CCOCC3)c2)c1	.	.	?	.	.	.
O=C(Cn1ncc(Cl)c(Cl)c1=O)NCC1CCCCC1	.	?	/	?	14.6µM	.
CCN(CC)S(=O)(=O)c1ccc(OC)c(NC(=O)CSc2ccccc2)c1	.	.	.	.	.	.
O=C1CCc2cc(S(=O)(=O)Nc3ccc(F)c(Cl)c3)ccc2N1	.	/	/	/	.	/
CN(C)S(=O)(=O)c1ccc(Cl)c(C(=O)Nc2ccccc2[N+](=O)[O-])c1	16µM	.	.	.	.	.
COc1ccc(Cl)cc1NC(=O)CN1C(=O)C(=O)N(C2CCCC2)C1=O	.	/	.	.	.	.
O=c1[nH]cnc2c1ncn2[C@H]1C[C@H](O)[C@@H](CO)O1	?	/	/	.	.	.
SMILES	KB-V1 cytotox	ATXN2 expr inh	S2 tox	TGFb inhibitor	KB-3-1 tox	HepG2 tox
CCCNC(=O)c1cc2c(c(-c3cccc(-c4ccc(F)cc4)c3)n1)[C@@H](CCO)N(S(=O)C(C)(C)C)C2 (stereo not given in full)	?	?	?	16µM	.	.
O=C(Nc1cccc(Cl)c1)c1cc(S(=O)(=O)NCCc2ccc(Cl)cc2)ccc1F	?	.	.	11.2µM	.	.
N#Cc1ccc(-c2cccs2)nc1SCC(=O)Nc1cccc(C(F)(F)F)c1	.	.	.	?	.	11µM
COc1cc(NC(=O)CCl)ccc(=O)c1	?	/	?	?	.	0.708µM
CC(C)N1C[C@@H](Sc2ccccn2)C[C@H]1C(=O)Nc1ccc2c(c1)Nc1ccccc1CC2	/	/	.	/	/	/
CCCNC(=O)c1cc2nc(-c3ccc(Br)cc3)cc(C(F)(F)F)n2n1	.	.	.	.	.	.
Cc1cc(C)c(OCC(=O)Nc2cccc(-c3nc4ncccc4o3)c2)c(Br)c1	?	.	.	.	.	.
CC(=O)NC(=O)c1ccc(-c2ccc(Cl)cc2)o1	8.2µM	.	.	.	?	.
Cc1cccc(OCC(=O)NC(C)C(=O)N/N=C/c2c(OCc3ccccc3)ccc3ccccc23)c1 (stereo not given)	16.4µM	.	.	.	?	.
CC(C)(C)c1ccc(S(=O)(=O)NC(=O)C2(C)CCN2C(=O)Cc2ccc(-c3ccccc3)cc2)cc1 (stereo not given)	.	.	?	?	.	.
CCOc1ccc(NC(=O)CN(C)C(=O)c2csc3c2CCCC3)cc1OCC	15µM	.	.	.	.	.
CSc1ccccc1C(=O)N1CCc2ccc(NC(=O)c3ccccn3)cc2C1	?	/	?	.	?	10µM
COc1ccc(C)cc1N(C(=O)c1ccccc1)c1nc2ccccc2s1	.	.	.	.	.	.
COc1ccc(C(C[N+](=O)[O-])C2(c3ccc(OC)c(OC)c3)C(=O)c3ccccc3C2=O)cc1 (stereo not given)	?	.	.	?	?	18µM
Cc1cccc(N2CCN(CCNC(=O)Nc3ccc(Cl)cc3)CC2)c1C	/	/	/	?	/	.
O=C(c1ccccc1Br)N(Cc1ccco1)C1CCS(=O)(=O)C1 (stereo not given)	.	.	.	.	.	.
O=C(OCc1cccc(F)c1)c1ccc2c(c1)-c1ccccc1C2=O	.	.	.	.	.	.
O=C(Nc1ccc(Cn2cccn2)cc1)c1ccc(COc2cccc(Br)c2)cc1	9.2µM	.	?	?	0.731µM	.
Fc1cccc(Cl)c1C1SCc2nc3ccccc3n21 (stereo not given)	23µM	.	.	?	23µM	.
O=C(Nc1ccc(Cl)cc1Cl)[C@@H]1CC=C[C@@H]2CCN(C3CC3)C(=O)[C@@H]21	?	/	/	?	.	.
C=C(C)c1cccc(C(C)(C)NC(=O)Nc2nncs2)c1	.	.	.	.	.	.
O=C(Nc1ccc(S(=O)(=O)N2CCCCC2)cc1)C1CCCN(C(=O)c2ccc(Cl)cc2)C1 (stereo not given)	.	.	.	?	9.2µM	.
Cc1ccccc1NC(=O)c1nc(S(=O)(=O)Cc2ccccc2F)ncc1Cl	.	/	/	4.5µM	?	5.6µM
COC(=O)C1=C(C)N(Cc2ccccc2)C(=NCCc2c[nH]c3ccccc23)N[C@H]1c1cccc(F)c1	?	?	22µM	?	?	.
COc1ccc(NC(=O)c2cc(-c3cc(F)ccc3OC(C)C)n[nH]2)c(C)c1	.	.	.	.	.	.
CCOC(=O)C1=C(C)Nc2ncnn2C1c1cccs1 (stereo not given)	.	.	.	.	.	.
COc1ccc(S(=O)(=O)N(C)C[C@@H]2Oc3cc(Br)ccc3S(=O)(=O)N([C@H](C)CO)C[C@@H]2C)cc1	?	?	?	.	.	.
S=C(SSC(=S)N1CCOCC1)N1CCOCC1	.	?	?	0.562µM	.	0.708µM
COc1ccc(CNc2oc(-c3ccc(COc4ccc(Cl)cc4)o3)nc2C#N)cc1	.	.	.	?	.	.
